Experimental data published in PubChem BioAssay (Tox21).
Inconclusive results are not listed. Calls of active or inactive are those of the source. Unless noted, the call rests on the fitted dose curve.

What was measured:
[1] = qHTS assay to identify small molecule antagonists of the estrogen related receptor signaling pathway with the pleiotropic PPARgamma coactivator (PGC) from Tox21 10K library - cell viability counter screen (AID 1224840; active means well fitted cell-killing curve with a large enough effect in the repeat runs, not every such curve was filed as active; further: nearly all actives have a fitted effect of over 40% in size)
Method in brief: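 Readout: fluorescence intensity from CellTiter-Fluor after 30 min at 37 C/5% CO2. Preceded by 17.5 h treatment of PGC/ERR cells with DMSO-dissolved compounds, added 6 h post-seeding.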

[2] = qHTS assay to identify small molecule agonists of the hypoxia (HIF-1) signaling pathway - cell viability counter screen (AID 1224844); further: nearly all actives have a fitted effect of over 50% in size
Method in brief: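 In this counter screen, HRE-bla ME-180 cell viability after 17 hrs of compound exposure at 37C was read by CellTiter-Glo luminescence, multiplexed with the beta-lactamase reporter measurement.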

[3] = qHTS assay to identify small molecule agonists of H2AX (AID 1224845; active means well fitted activation curve with a large enough effect in the signal ratio in the repeat runs, not every such curve was filed as active; the % refers to the signal ratio)
Method in brief: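 Phospho-H2AX Ser139 measured by HTRF (ex 320 nm; em 665 and 620 nm) after 24 hr antibody incubation. Compounds, 15 concentrations, 0.76% DMSO, were applied to CHO-K1 cells for 3hr at 37C before lysis.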

[4] = qHTS assay to identify small molecule agonists of the hypoxia (HIF-1) signaling pathway (AID 1224846; active means well fitted activation curve with a large enough effect in the signal ratio in the repeat runs, not every such curve was filed as active; the % refers to the signal ratio)
Method in brief: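 ME-180 HRE-bla reporter cells; compounds in DMSO, 17 h at 37C; read-out beta-lactamase via CCF4-AM FRET.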

[5] = qHTS assay to identify small molecule agonists of H2AX - cell viability counter screen (AID 1224847); further: top concentration of the series differs between compounds; nearly all actives have a fitted effect of over 30% in size
Method in brief: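 Cytotoxicity counter screen in wild-type CHO-K1 cells: a 3 hr compound treatment at 37C across 15 concentrations, followed by CellTiter-Glo luminescence to gauge viable cells.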

[6] = target: Thyrotropin receptor (Homo sapiens) (UniProt P16473); test: qHTS assay to identify small molecule agonists of the thyroid stimulating hormone receptor (TSHR) signaling pathway (AID 1224843); further: nearly all actives have a fitted effect of over 45% in size
Thyrotropin receptor (Homo sapiens), sequence (P16473 whole entry, looked up): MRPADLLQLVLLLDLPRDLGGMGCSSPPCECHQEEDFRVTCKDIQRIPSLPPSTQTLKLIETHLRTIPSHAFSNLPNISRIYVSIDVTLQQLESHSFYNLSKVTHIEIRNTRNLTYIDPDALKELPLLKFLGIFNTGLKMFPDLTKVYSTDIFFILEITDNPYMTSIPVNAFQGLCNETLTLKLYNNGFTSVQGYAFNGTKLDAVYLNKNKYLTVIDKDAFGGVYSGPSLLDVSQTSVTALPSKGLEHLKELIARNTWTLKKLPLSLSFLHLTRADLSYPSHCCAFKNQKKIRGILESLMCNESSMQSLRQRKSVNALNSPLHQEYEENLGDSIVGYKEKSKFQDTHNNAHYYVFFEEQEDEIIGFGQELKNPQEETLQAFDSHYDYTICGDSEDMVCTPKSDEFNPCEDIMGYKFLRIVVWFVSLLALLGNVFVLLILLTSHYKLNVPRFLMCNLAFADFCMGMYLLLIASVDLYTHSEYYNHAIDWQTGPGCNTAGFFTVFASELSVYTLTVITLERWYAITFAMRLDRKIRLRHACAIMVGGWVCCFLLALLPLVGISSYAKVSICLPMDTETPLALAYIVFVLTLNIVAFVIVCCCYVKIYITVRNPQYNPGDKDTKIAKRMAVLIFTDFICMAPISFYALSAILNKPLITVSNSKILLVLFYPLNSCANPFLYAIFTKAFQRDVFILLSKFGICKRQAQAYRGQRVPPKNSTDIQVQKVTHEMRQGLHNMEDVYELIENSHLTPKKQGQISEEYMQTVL
Method in brief: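 A cell-based cAMP HTRF format was run in TSHR-transfected HEK293 cells, 800 per well. Treatment: 30 min, room temperature. Detection: 1 h with labelled cAMP and anti-cAMP cryptate. Concentration-response over 15 points, three replicates.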

[7] = qHTS assay to identify small molecule antagonists of the estrogen related receptor (ERR) signaling pathway from Tox21 library (AID 1224848; active means well fitted inhibition curve with a large enough effect in the repeat runs; further: nearly all actives have a fitted effect of over 50% in size)
Method in brief: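 ERR cell line, 2,000 cells/well. 6 h settle, then compound (DMSO) added; 18 h at 37 C; ONE-Glo luminescence after 30 min RT.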

[8] = qHTS assay to identify small molecule agonists of the estrogen related receptor (ERR) signaling pathway from Tox21 library (AID 1224849); further: nearly all actives have a fitted effect of over 15% in size
Method in brief: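 Luciferase activity in ERR pathway reporter cells served as the agonist readout; exposure lasted 18 h at 37 C, with ONE-Glo detection after 30 min at room temperature.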
On the % scale 0 is the no-effect control and ±100 the full control effect.

CCN(CC)C(=O)C1CN2CCc3cc(OC)c(OC)cc3C2CC1OC(C)=O (configuration not stated)
inactive: outcome [1] | outcome [2] | outcome [3] | outcome [4] | Potency [5]

CCC(CO)CO
inactive: outcome [1] | outcome [2] | outcome [3] | outcome [4]

CCCCOC(=O)[C@@H](C)Oc1ccc(Oc2ccc(C(F)(F)F)cn2)cc1
inactive: outcome [1] | outcome [2] | outcome [3] | outcome [4]

CO[Si](CCCCl)(OC)OC
inactive: outcome [1] | outcome [2] | outcome [3] | outcome [4]

Cc1cc(C)cc([N+](=O)[O-])c1
inactive: outcome [1] | outcome [2] | outcome [3] | outcome [4] | Potency [5]

C=COCCOCCOC=C
inactive: outcome [1] | outcome [2] | outcome [3] | outcome [4] | Potency [5]

O=c1[nH]c(=O)c2[nH]c(=O)[nH]c2[nH]1
inactive: viability change, negative = cytotoxic [1] -2.62% [at 8.39 µM] | activity change, negative = cytotoxicity [2] 3.89% [at 6.97 µM] | activation (H2AX phosphorylation) [3] 0.259% [at 14 µM] | activation [4] 0.359% [at 7.01 µM] | activity change, negative = cytotoxicity [5] -1.7% [at 14 µM]

BrC/C=C/CBr
inactive: viability change, negative = cytotoxic [1] 5.69% [at 19 µM] | activity change, negative = cytotoxicity [2] -5.88% [at 15.8 µM] | activation (H2AX phosphorylation) [3] -0.0482% [at 31.6 µM] | activation [4] -1.18% [at 15.8 µM] | activity change, negative = cytotoxicity [5] 1.6% [at 31.6 µM]

COc1ccc(OC)c(NC(=O)CC(C)=O)c1
inactive: outcome [1] | outcome [2] | outcome [3] | outcome [4] | Potency [5]

CCOc1ccc(NC(=O)OC(C)C)cc1OCC
inactive: outcome [1] | outcome [2] | outcome [3] | outcome [4] | Potency [5]

CC(C)COC(=O)CCCCC(=O)OCC(C)C
inactive: outcome [1] | outcome [2] | outcome [3] | outcome [4] | Potency [5]

O=C(O)Cc1cccc(-c2cc(CCCCCCc3ccc(O[C@H]4O[C@H](CO)[C@@H](O)[C@H](O)[C@@H]4O)c(-c4cccc(CC(=O)O)c4)c3)ccc2O[C@H]2O[C@H](CO)[C@@H](O)[C@H](O)[C@@H]2O)c1
inactive: viability change, negative = cytotoxic [1] -0.865% [at 0.349 µM] | activity change, negative = cytotoxicity [2] 6.42% [at 0.29 µM] | activation (H2AX phosphorylation) [3] 0.108% [at 0.582 µM] | activation [4] -0.541% [at 0.291 µM] | activity change, negative = cytotoxicity [5] -1.18% [at 0.582 µM]

Nc1ccc(S(=O)(=O)Nc2ccccn2)cc1
inactive: outcome [1] | outcome [6] | outcome [2] | outcome [3] | Potency [5]

C=CC(C)(O)CC/C=C(\C)CC (configuration not stated)
inactive: outcome [1] | outcome [2] | outcome [3] | outcome [4] | Potency [5]

CC(C)CCO
inactive: outcome [1] | outcome [6] | outcome [3] | Potency [5]

CCC(C)N (configuration not stated)
inactive: outcome [1] | outcome [2] | outcome [3] | outcome [4] | Potency [5]

Nc1ccc(S(=O)(=O)NC(=O)c2ccccc2)cc1
inactive: outcome [1] | outcome [6] | outcome [2] | Potency [5]

Cc1ccc2c(c1)c1c3n2CCNC3CCC1 (configuration not stated)
inactive: outcome [1] | outcome [6] | outcome [2] | outcome [3] | Potency [5]

CCC(=O)c1ccc(O)cc1
inactive: outcome [1] | outcome [2] | outcome [3] | outcome [4] | Potency [5]

COc1cc2c(Nc3ccc(Br)cc3F)ncnc2cc1OCC1CCN(C)CC1
inactive: outcome [1] | outcome [2] | outcome [3] | outcome [4] | Potency [5]

CN(C)CCCNCCC#N
inactive: outcome [1] | outcome [2] | outcome [3] | outcome [4] | Potency [5]

c1ccc(CNc2ncnc3nc[nH]c23)cc1
inactive: outcome [1] | outcome [6] | outcome [2] | outcome [3] | Potency [5]

Cc1cc(O)c2c(c1)C(=O)c1cccc(O)c1C2=O
inactive: outcome [1] | outcome [2] | outcome [3] | outcome [4] | Potency [5]

Cc1nc2ccccc2c(=O)o1
inactive: outcome [1] | outcome [2] | outcome [3] | outcome [4] | Potency [5]

Nc1cc(C(=O)O)ccc1Cl
inactive: outcome [1] | outcome [6] | outcome [2] | outcome [3] | Potency [5]

O=S(=O)(O)c1cc(O)ccc1O
inactive: outcome [1] | outcome [6] | outcome [2] | Potency [7] | outcome [8]

NS(=O)(=O)c1cc2c(cc1Cl)NC(CC1CCCC1)NS2(=O)=O (configuration not stated)
inactive: outcome [1] | outcome [6] | outcome [2] | outcome [3] | Potency [5]

CC(C)COC(=O)CC(C(=O)OCC(C)C)S(=O)(=O)O (configuration not stated)
inactive: outcome [1] | outcome [2] | outcome [3] | outcome [4]

CCC(=O)OCCC(C)CCC=C(C)C (configuration not stated)
inactive: outcome [1] | outcome [2] | outcome [3] | outcome [4] | Potency [5]

CC(C)c1ccccc1O
inactive: outcome [1] | outcome [2] | outcome [3] | outcome [4] | Potency [5]

O=C(CN1CCN(Cc2ccc3c(c2)OCO3)CC1)N1c2ccccc2Sc2ccccc21
inactive: outcome [1] | outcome [2] | outcome [3] | outcome [4] | Potency [5]

CC(=O)OC(C(=O)c1ccccc1)c1ccccc1 (configuration not stated)
inactive: outcome [1] | outcome [2] | outcome [3] | outcome [4] | Potency [5]

C[C@H]1O[C@H](O[C@H]2[C@H](O)[C@@H](O)[C@@H](O[C@H]3[C@H](O)[C@@H](O)[C@H](O)O[C@@H]3CO)O[C@@H]2CO)[C@H](O)[C@@H](O)[C@@H]1N[C@H]1C=C(CO)[C@@H](O)[C@H](O)[C@H]1O
inactive: outcome [1] | outcome [2] | outcome [3] | outcome [4] | Potency [5]

COC(OC)C(C)c1ccccc1 (configuration not stated)
inactive: outcome [1] | outcome [2] | outcome [3] | outcome [4] | Potency [5]

Nc1nc(=O)n([C@@H]2O[C@H](CO)[C@@H](O)[C@@H]2F)cc1I
inactive: outcome [1] | outcome [6] | outcome [3] | outcome [4] | Potency [5]

CC(C)CCCC(C)CC=O (configuration not stated)
inactive: outcome [1] | outcome [2] | outcome [3] | outcome [4] | Potency [5]

NCCc1ccn[nH]1
inactive: outcome [1] | outcome [6] | outcome [2] | outcome [3] | Potency [5]

COc1cc([N+](=O)[O-])ccc1N
inactive: outcome [6]

Nc1ccc(/C=C/c2ccc(N)cc2S(=O)(=O)O)c(S(=O)(=O)O)c1
inactive: activity, negative = inhibition [7] 4.28% [at 0.349 µM] | activity change, positive = activation [8] 2.43% [at 0.349 µM]
